Measured values taken from PubChem BioAssay AID1159580 (chemical genetic matrix, 2015).
Values joined by “and” are separate entries in the source; they are usually repeats but may differ in a detail not shown here. Identical values can stand only once. Hit rate of the full screen: of about 5,500 compounds, about 2,000 (36%) were called active. About 18% were inconclusive and are not listed. Rule as the data show it: active = normalized growth mostly below about 0.91 (no sharp cut-off); inconclusive = no clear call, values can overlap the other calls; inactive = mostly above about 0.92. Some of the results follow.

Test: chemical genetic growth profiling, strain panel (AID 1159580);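 also: tested at 20 µM; growth read once vehicle control cultures reached saturation at 30 °C; 1 = growth at the plate median or of vehicle wells; lower values mean less growth of the strain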
Details: S. cerevisiae deletion strains, growth OD

Measured: normalized growth

CCN(CC)CCOC(=O)C(c1ccccc1)c1ccccc1
inactive: locus YAL013W, strain DEP1, hits give low values 0.982 | locus YAL021C, strain ccr4, hits give low values 0.964 | locus YAL026C, strain drs2, hits give low values 0.975 | locus YAL030W, strain snc1, hits give low values 0.948 | locus YBL061C, strain skt5, hits give low values 0.965 | locus YBR009C, strain hhf1, hits give low values 0.99 | locus YBR021W, strain FUR4, hits give low values 0.989 | locus YBR023C, strain chs3, hits give low values 0.957 | locus YBR171W, strain sec66, hits give low values 0.971 | locus YBR229C, strain ROT2, hits give low values 1 | locus YBR231C, strain swc5, hits give low values 0.967 | locus YBR279W, strain paf1, hits give low values 0.971 | locus YCL011C, strain gbp2, hits give low values 0.948 | locus YCL016C, strain dcc1, hits give low values 0.987 | locus YCL029C, strain bik1, hits give low values 0.979 | locus YCL069W, strain vba3, hits give low values 0.976 | locus YCR088W, strain abp1, hits give low values 0.968 | locus YDL005C, strain med2, hits give low values 0.958 | locus YDL035C, strain GPR1, hits give low values 0.988 | locus YDL040C, strain nat1, hits give low values 0.972 | locus YDL074C, strain BRE1, hits give low values 1.01 | locus YDL101C, strain DUN1, hits give low values 0.995 | locus YDL134C, strain PPH21, hits give low values 0.997 | locus YDL185W, strain tfp1, hits give low values 0.96 | locus YDL192W, strain arf1, hits give low values 0.989 | locus YDR001C, strain nth1, hits give low values 0.964 | locus YDR069C, strain doa4, hits give low values 0.936 | locus YDR101C, strain arx1, hits give low values 1.01 | locus YDR137W, strain rgp1, hits give low values 0.994 | locus YDR159W, strain sac3, hits give low values 0.947 | locus YDR162C, strain NBP2, hits give low values 0.961 | locus YDR195W, strain ref2 0.889 | locus YDR297W, strain sur2, hits give low values 0.974 | locus YDR318W, strain mcm21, hits give low values 0.986 | locus YDR334W, strain swr1, hits give low values 0.943 | locus YDR335W, strain msn5, hits give low values 0.976 | locus YDR388W, hits give low values 1 | locus YDR392W, strain spt3, hits give low values 1.01 | locus YDR502C, strain sam2, hits give low values 1 | locus YEL003W, strain gim4, hits give low values 0.972 | locus YEL037C, strain rad23, hits give low values 0.973 | locus YEL061C, strain CIN8 (second series), hits give low values 0.957 | locus YEL061C, strain CIN8, hits give low values 0.987 | locus YER015W, strain faa2, hits give low values 0.984 | locus YER016W, strain bim1, hits give low values 0.976 | locus YER110C, hits give low values 0.968 | locus YER111C, strain swi4, hits give low values 0.957 | locus YER155C, strain BEM2 (second series), hits give low values 0.951 | locus YER155C, strain BEM2, hits give low values 1.01 | locus YER167W, strain BCK2, hits give low values 0.993 | locus YFR010W, strain ubp6, hits give low values 0.959 | locus YGL078C, strain dbp3, hits give low values 0.987 | locus YGL086W, strain mad1, hits give low values 0.995 | locus YGL167C, strain pmr1, hits give low values 0.962 | locus YGL173C, strain kem1, hits give low values 0.98 | locus YGL227W, strain vid30, hits give low values 0.961 | locus YGL240W, strain doc1, hits give low values 0.963 | locus YGL248W, strain PDE1, hits give low values 1.01 | locus YGL253W, strain hxk2, hits give low values 0.97 | locus YGR135W, strain pre9, hits give low values 0.955 | locus YGR229C, strain SMI1, hits give low values 0.979 | locus YGR252W, strain gcn5, hits give low values 0.994 | locus YHR013C, strain ard1, hits give low values 0.964 | locus YHR027C, strain rpn1, hits give low values 0.971 | locus YHR030C, strain SLT2, hits give low values 0.981 and 0.995 | locus YHR079C, strain IRE1 (second series), hits give low values 0.99 | locus YHR079C, strain IRE1, hits give low values 0.986 | locus YHR094C, strain hxt1, hits give low values 0.993 | locus YHR129C, strain ARP1, hits give low values 0.99 | locus YHR142W, strain chs7, hits give low values 0.967 | locus YHR200W, strain rpn10, hits give low values 0.975 | locus YIL066C, strain RNR3, hits give low values 1 | locus YIL073C, strain SPO22, hits give low values 0.935 | locus YIL125W, strain kgd1, hits give low values 1 | locus YIR030C, strain dcg1, hits give low values 0.987 | locus YJL092W, strain hpr5, hits give low values 0.964 | locus YJL095W, strain BCK1 (second series), hits give low values 0.973 | locus YJL095W, strain BCK1, hits give low values 1.02 and 0.981 | locus YJL115W, strain asf1, hits give low values 0.949 | locus YJL129C, strain trk1, hits give low values 0.972 | locus YJL134W, strain LCB3, hits give low values 0.989 | locus YJL154C, strain vps35, hits give low values 0.959 | locus YJL164C, strain tpk1, hits give low values 0.993 | locus YJL166W, strain qcr8, hits give low values 0.958 | locus YJL168C, strain set2, hits give low values 1 | locus YJL187C, strain SWE1 (second series), hits give low values 1.01 | locus YJR043C, strain POL32, hits give low values 0.998 | locus YJR066W, strain TOR1, hits give low values 0.963 | locus YKL009W, strain mrt4, hits give low values 0.959
